The record followed here is the supplement of paper PMC11628255, “Interference of metal ions on the bioluminescent signal of firefly, Renilla, and NanoLuc luciferases in high-throughput screening assays” (Frontiers in Chemistry, 2024).

The subject of the assay is Renilla luciferase (RLuc). Briefly: residual bioluminescent signal relative to negative control without GSH; higher = less interference (more residual luciferase signal). To be noted: screening conditions buffer. The method, then:
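Selected metal salts at 3-4 concentrations tested on purified FLuc, NLuc or RLuc in screening buffer with 0, 0.2 or 2 mM glutathione added; 10 min enzyme pre-incubation at RT, luminescence 10 min after substrate. Signal normalised to negative control without GSH (% N_VALUE); triplicate wells.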

[1] abbreviates: metal salt concentration 0.2 mM, glutathione 0 mM.
[2] abbreviates: metal salt concentration 0.2 mM, glutathione 0.2 mM.
Setting [3] is: metal salt concentration 0.2 mM, glutathione 2 mM.
Where [4] appears, read: metal salt concentration 1 mM, glutathione 0 mM.
Where [5] appears, read: metal salt concentration 1 mM, glutathione 0.2 mM.
Setting [6] is: metal salt concentration 1 mM, glutathione 2 mM.

± gives the standard deviation of the averaged measurements.

As for `O=[N+]([O-])[O-].[Ag+]` [silver nitrate], the residual bioluminescent signal runs as follows: (metal salt concentration 0.002 mM, glutathione 0 mM) 116 ± 9.8%; (metal salt concentration 0.002 mM, glutathione 0.2 mM) 109 ± 15%; (metal salt concentration 0.002 mM, glutathione 2 mM) 165 ± 28%; (metal salt concentration 0.0684 mM, glutathione 0 mM) 49.2 ± 15%; (metal salt concentration 0.0684 mM, glutathione 0.2 mM) 115 ± 7.6%; (metal salt concentration 0.0684 mM, glutathione 2 mM) 160 ± 13%. Besides, the residual bioluminescent signal under setting [1] was determined as 5.26 ± 2.6%; the residual bioluminescent signal under setting [2] was 119 ± 16%; the residual bioluminescent signal under setting [3] stood at 174 ± 13%; the residual bioluminescent signal under setting [4] amounted to 2.52 ± 2%; the residual bioluminescent signal under setting [5] was found to be 102 ± 13%; the residual bioluminescent signal under setting [6] stood at 171 ± 12%.
Take `O=[N+]([O-])[O-].O=[N+]([O-])[O-].[Cu+2]` [copper(II) nitrate]: the residual bioluminescent signal by setting is: (metal salt concentration 0.1 mM, glutathione 0 mM) 90.5 ± 7.6%; (metal salt concentration 0.1 mM, glutathione 0.2 mM) 101 ± 3.8%; (metal salt concentration 0.1 mM, glutathione 2 mM) 115 ± 12%; (metal salt concentration 0.132 mM, glutathione 0 mM) 79.1 ± 10%; (metal salt concentration 0.132 mM, glutathione 0.2 mM) 88.3 ± 16%; (metal salt concentration 0.132 mM, glutathione 2 mM) 135 ± 20%. For the same compound, the residual bioluminescent signal came out at 107 ± 14% under setting [1]; 98.8 ± 24% under setting [2]; 120 ± 19% under setting [3]; 2.29 ± 2.2% under setting [4]; 27.7 ± 5.2% under setting [5]; 122 ± 20% under setting [6].
With `O=[N+]([O-])[O-].O=[N+]([O-])[O-].[Zn+2]` [zinc nitrate], the residual bioluminescent signal by setting is: under setting [4], 112 ± 18%; under setting [5], 116 ± 25%; under setting [6], 158 ± 11%; (metal salt concentration 2.5 mM, glutathione 0 mM) 104 ± 9.8%; (metal salt concentration 2.5 mM, glutathione 0.2 mM) 110 ± 13%; (metal salt concentration 2.5 mM, glutathione 2 mM) 110 ± 6.2%. Besides, the residual bioluminescent signal runs as follows: (metal salt concentration 4.13 mM, glutathione 0 mM) 89.4 ± 5%; (metal salt concentration 4.13 mM, glutathione 0.2 mM) 96.3 ± 13%; (metal salt concentration 4.13 mM, glutathione 2 mM) 46.9 ± 19%; (metal salt concentration 10 mM, glutathione 0 mM) 2.06 ± 0.69%; (metal salt concentration 10 mM, glutathione 0.2 mM) 4.57 ± 0.79%; (metal salt concentration 10 mM, glutathione 2 mM) 2.74 ± 2.1%.
